In the library only some 19% were active in any assay of this set; here they are far more common.
DT40 TDP1 CPT – qHTS for Inhibitors of human tyrosyl-DNA phosphodiesterase 1 (TDP1): qHTS in cells in presence of CPT | Potency, µM (series often up to 46.2 µM), without a hit: top-dose activity change, negative = growth inhibition, hits mostly inhibitors | AID 686979, 2013 | 12% of 420,000 active | chicken DT40 Tdp1-/-;hTDP1 cells + 20 nM CPT, ATP luminescence, 48 h; also: potency is read from the fitted curve at half-maximal effect; % is scaled to controls: 0 for no effect and ±100 for the full control effect; nearly all actives have a fitted effect of over 55% in size
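Chicken DT40 Tdp1-/- cells complemented with human TDP1, 400 cells/well, exposed to compounds plus 20 nM camptothecin for at least 48 h at 37 C; viability read as ATP content by CellTiter-Glo luminescence.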
TDP1 block – qHTS Assay for Inhibitors of Tyrosyl-DNA Phosphodiesterase (TDP1). recombinant TDP1, AlphaScreen DNA substrate cleavage. Potency, µM (highest dose often 130 µM), for the others: top-dose activity change, negative = inhibition, actives largely listed as inhibitors. 0.28% of 350,000 active. AID 485290, 2010; also: potency is read from the fitted curve at half-maximal effect; % is scaled to controls: 0 for no effect and ±100 for the full control effect; nearly all actives have a fitted effect of over 40% in size
Target sequence (Q9NUW8 whole entry, looked up): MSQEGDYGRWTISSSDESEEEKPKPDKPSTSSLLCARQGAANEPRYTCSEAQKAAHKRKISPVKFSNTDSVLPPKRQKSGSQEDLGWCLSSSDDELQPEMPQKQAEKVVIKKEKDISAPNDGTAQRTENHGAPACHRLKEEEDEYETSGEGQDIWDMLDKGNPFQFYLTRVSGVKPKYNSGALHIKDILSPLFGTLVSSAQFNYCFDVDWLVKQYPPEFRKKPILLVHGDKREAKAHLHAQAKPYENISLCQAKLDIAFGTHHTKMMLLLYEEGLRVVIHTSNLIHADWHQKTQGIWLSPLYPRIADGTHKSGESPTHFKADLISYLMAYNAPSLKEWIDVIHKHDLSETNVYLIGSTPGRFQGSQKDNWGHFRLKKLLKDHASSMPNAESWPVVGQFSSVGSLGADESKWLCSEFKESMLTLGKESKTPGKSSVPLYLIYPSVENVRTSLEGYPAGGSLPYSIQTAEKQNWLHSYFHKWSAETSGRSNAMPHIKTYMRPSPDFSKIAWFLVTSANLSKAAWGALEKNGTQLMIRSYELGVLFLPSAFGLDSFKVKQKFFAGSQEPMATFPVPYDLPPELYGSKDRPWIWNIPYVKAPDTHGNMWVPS
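Steps: enzyme plus compound, 15 min RT; add biotin/phosphotyrosine-FITC oligonucleotide (15 nM final), react 5 min; add donor/acceptor beads (10 ug/ml final), 10 min; read AlphaScreen. Tdp1 at 1 nM final.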
TDP1 cell noCPT – qHTS for Inhibitors of human tyrosyl-DNA phosphodiesterase 1 (TDP1): qHTS in cells in absence of CPT; DT40 Tdp1-/- hTDP1 cells, no CPT, ATP luminescence, 48 h; Potency, µM (doses to about 46.2 µM), for the others: top-dose activity change, negative = growth inhibition, actives largely listed as inhibitors; 15% of 420,000 active; AID 686978, 2013; also: potency is read from the fitted curve at half-maximal effect; % is scaled to controls: 0 for no effect and ±100 for the full control effect; nearly all actives have a fitted effect of over 55% in size
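Growth kinetics read by CellTiter-Glo luminescence after ≥48 hr at 37 °C. Cells: DT40 Tdp1-/- stably carrying human TDP1, 400 per well, compound exposure in the absence of CPT (DMSO vehicle).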
HepG2 tox – qHTS for Inhibitors of TGF-b: Cytotox Counterscreen; HepG2 CAGA-GFP viability, ATP luminescence, 18 h; Potency, µM (series often up to 46.1 µM), inactives show at the highest dose activity change, negative = cytotoxicity, hits mostly cytotoxic; 0.76% of 410,000 active; also: potency is read from the fitted curve at half-maximal effect
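CellTiter-Glo luminescence gave cytotoxicity after 18 hours at 37 degrees C. The cells were HepG2 CAGA-GFP in 1% FBS DMEM, stimulated with 500 pg/mL TGF-beta after compound addition. %Activity was normalised to no-cell wells (complete cell-killing) and DMSO (no toxicity), and curves were fitted and classified.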
TGFb SMAD3 inh – qHTS for Inhibitors of TGF-b; HepG2 CAGA-GFP TGF-b/SMAD3 reporter, GFP fluorescence, 18 h; TGF-beta stimulated, 500 pg/mL final; Potency, µM (series often up to 46.1 µM), inactives show at the highest dose activity, negative = inhibition, most hits filed as inhibitors; 1.2% of 410,000 active; AID 588855, 2011; also: potency is read from the fitted curve at half-maximal effect; % is scaled to controls: 0 for no effect and ±100 for the full control effect; nearly all actives have a fitted effect of over 65% in size
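First, reporter cells (HEPG2 CAGA-GFP) rested 2 h at 37 degrees C. Next, compounds were pinned in and TGF-beta added to 500 pg/mL final. After 18 h, GFP was imaged per cell and summed per well.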
IL1B secr inh – qHTS for Inhibitors of Inflammasome Signaling: IL-1-beta AlphaLISA Primary Screen; THP-1 LPS/ATP IL-1B secretion, AlphaLISA, 16 h; active compounds read low; activity change, % at 57.5 µM; 4.7% of 360,000 active; in the data active = activity change below about -50%; inconclusive = mostly about -30% to -49%; also: % is scaled to controls: 0 for no effect and ±100 for the full control effect
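THP-1 cells pretreated 1 hr with compounds (up to 57.5 uM final), then stimulated with LPS (250 ng/mL final) plus ATP (1.25 mM final); secreted IL-1B measured by AlphaLISA after 16 hr, decreased signal indicating inhibition.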
An asterisk follows results filed as active. Unless noted, calls follow the shape of the dose curve; as a rule, active = well fitted curve in the direction sought with a large enough effect; inconclusive = small, poorly fitted or top-dose-only effect, or another doubt; inactive = no such curve, though single readings can be large; an effect the other way counts as inactive or inconclusive.

`COc1cccc(C(C)NC(=O)Nc2cc(Cl)ccc2OC)c1` (centres undefined) gave DT40 TDP1 CPT 0.1%, TDP1 block 0.0%, TDP1 cell noCPT inconclusive, HepG2 tox -42.2%, TGFb SMAD3 inh inconclusive and IL1B secr inh 21.2.
COc1cc(C(CC(=O)Nc2ccc(F)cc2F)N2Cc3ccccc3C2=O)cc(OC)c1OC (centres undefined) was read as DT40 TDP1 CPT inconclusive, TDP1 block 5.6%, TDP1 cell noCPT inconclusive, HepG2 tox -17.5% and TGFb SMAD3 inh 7.0%.
For COc1cccc(S(=O)(=O)NCc2ccc(C(=O)Nc3cccc(Cl)c3)cc2)c1 the results were DT40 TDP1 CPT 20.6µM*, TDP1 block -1.1%, TDP1 cell noCPT 25.9µM*, HepG2 tox -3.1%, TGFb SMAD3 inh -13.5% and IL1B secr inh inconclusive.
Screening Cc1cccc(CN2C(=O)c3ccccc3Sc3ccc(C(=O)NCc4cccs4)cc32)c1 returned DT40 TDP1 CPT -18.2%, TDP1 block -2.6%, TDP1 cell noCPT -25.9%, HepG2 tox -16.0% and TGFb SMAD3 inh -7.7%.
Screening CCN(CC)S(=O)(=O)c1cccc(-c2nnc(SCC#N)n2Cc2ccccc2)c1 returned DT40 TDP1 CPT inconclusive, TDP1 block 10.4%, TDP1 cell noCPT inconclusive, HepG2 tox -0.7%, TGFb SMAD3 inh -17.8% and IL1B secr inh 13.9.
For Cc1ccc(CNc2nc(C)cs2)cc1 the results were DT40 TDP1 CPT -2.8%, TDP1 block 12.1%, TDP1 cell noCPT -28.1%, HepG2 tox -0.8%, TGFb SMAD3 inh -1.0% and IL1B secr inh -58.0*.
For O=S(=O)(Nc1cccc2cccnc12)c1ccc(Br)s1 the results were TDP1 block 20.3%.
`Nc1ccc(N(c2ccccc2)c2ccc(N)cc2)cc1` gave DT40 TDP1 CPT 16.4µM*, TDP1 block 13.4%, TDP1 cell noCPT 13µM*, HepG2 tox -29.1%, TGFb SMAD3 inh -10.2% and IL1B secr inh 16.7.
O=C(CNC1CCCCCC1)Nc1ccccc1N1CCCCC1 was read as DT40 TDP1 CPT inconclusive, TDP1 block 2.0%, TDP1 cell noCPT 20.6µM*, HepG2 tox -31.1%, TGFb SMAD3 inh inconclusive and IL1B secr inh -21.3.
For O=C1CC[C@@H](C(=O)N[C@H]2C[C@@H]2c2ccccc2)N1 the results were DT40 TDP1 CPT 0.4% and TDP1 cell noCPT -14.5%.
For COc1ccc(OC(C)C(=O)NC2CCCCCCC2)cc1 (centres undefined) the results were DT40 TDP1 CPT -25.3%, TDP1 cell noCPT -7.7%, HepG2 tox -13.1%, TGFb SMAD3 inh -4.5% and IL1B secr inh -9.9.
`CC(C)CN(C(=O)COC(=O)c1c2c(nc3ccccc13)CCC2)c1c(N)n(Cc2ccccc2)c(=O)[nH]c1=O` gave DT40 TDP1 CPT inconclusive, TDP1 block 0.5%, TDP1 cell noCPT inconclusive, HepG2 tox -16.7%, TGFb SMAD3 inh inconclusive and IL1B secr inh -51.1*.
Screening CSc1ncnc2c1ncn2CCCNc1ccc(C)c(C)c1 returned DT40 TDP1 CPT inconclusive, TDP1 cell noCPT 20.6µM*, HepG2 tox -11.8%, TGFb SMAD3 inh -2.9% and IL1B secr inh 22.9.

High-throughput results (PubChem BioAssay)
